Experimental findings from the supplement of paper PMC6331611 are described below.

± gives the standard deviation of the averaged measurements. The full ranking holds about 1,600 compounds; the median of “normalized growth (OD600, IQM-normalized) in LPM” is about 1, and the lowest 2% start at about 0.014. For the sample, the lowest values were picked, then their nearest neighbours and some compounds at random.

This assay deals with Salmonella enterica serovar Typhimurium SL1344. Description: normalized growth (OD600, IQM-normalized) in LPM (fraction of plate interquartile mean); higher = more bacterial growth (less inhibition). As to conditions: LPM pH 5.8; 10 µM; 16 h.
`Oc1cc(Cl)ccc1Oc1ccc(Cl)cc1Cl` showed a normalized growth of 0.00811 ± 0.00016.
On to `CC[C@H]1CN2CC[C@H]1C[C@@H]2[C@@H](O)c1ccnc2ccc(OC)cc12`, for which the normalized growth was determined as 0.912 ± 0.022.
On to `NP(N)(=O)NC(=O)c1ccc(F)cc1`, for which the normalized growth was determined as 1.06 ± 0.017.
In turn, `Oc1noc2c1CCNC2` gave a normalized growth of 0.948 ± 0.041.
Molecule `Oc1ccc2c3c1O[C@H]1[C@@H](O)CC[C@@]4(O)[C@@H](C2)N(CC2CCC2)CC[C@]314` showed a normalized growth of 0.92 ± 0.12.
`Oc1ccc(Cl)cc1` displayed a normalized growth of 0.971 ± 0.012.
Under `[O-][n+]1ccccc1[S-].[O-][n+]1ccccc1[S-].[Zn+2]` stands 0.00799 ± 0.00024; under `CC(Cc1ccc(O)cc1)NCC(O)c1cc(O)cc(O)c1` (stereo not given), 1.087 ± 0.0059.
Under `CC(=O)[O][Hg][c]1ccccc1` stands 0.0096 ± 0.00029; under `O=[N+]([O-])C(Br)(CO)CO`, 0.786 ± 0.02; under `CCCCOC(=O)c1ccccc1C(=O)OCCCC`, 1.363 ± 0.0046.
Under `C[CH2][Hg][S]c1ccccc1C(=O)[O-].[Na+]` stands 0.00984 ± 0.0003; under `CCOP(=S)(OCC)Oc1nc(Cl)c(Cl)cc1Cl`, 1.33 ± 0.11.
As for `O=C([O-])Cc1ccccc1.[Na+]`, the normalized growth is 1.14 ± 0.026.
Next, `O=C1CCO1`: 0.959 ± 0.039; `CC(C)=CC1C(C(=O)OCc2cccc(Oc3ccccc3)c2)C1(C)C` (stereo not given): 0.894 ± 0.04; `C[N+]1(C)CCCC(OC(=O)C(O)(c2ccccc2)c2ccccc2)C1` (stereo not given): 1.1 ± 0.011.
`C[N+]12CCC(CC1)C(OC(=O)C(O)(c1ccccc1)c1ccccc1)C2` (stereo not given) showed a normalized growth of 1.05 ± 0.026.
Next, `Oc1ccc(Cl)cc1Cc1cc(Cl)ccc1O`: 0.895 ± 0.086; `NC(=O)C[S+]([O-])C(c1ccccc1)c1ccccc1` (stereo not given): 0.865 ± 0.082; `Cc1ccc(O)cc1.Cc1cccc(O)c1.Cc1ccccc1O`: 0.955 ± 0.19.
As for `CCn1cc(C(=O)O)c(=O)c2cc3c(cc21)OCO3`, the normalized growth amounted to 0.00952 ± 0.00073.
Next, `CC(C)C[C@H]1C(=O)N2CCC[C@H]2[C@]2(O)O[C@](NC(=O)[C@@H]3C=C4c5cccc6[nH]c(Br)c(c56)C[C@H]4N(C)C3)(C(C)C)C(=O)N12`: 0.947 ± 0.03; `O=[N+]([O-])O[C@@H]1CO[C@H]2[C@@H]1OC[C@@H]2O`: 1.11 ± 0.026.
Next, `CC(C)(O)C(Cl)(Cl)Cl`: 1 ± 0.032.
